Assay outcomes as filed in PubChem BioAssay.
USP17 inh = human USP17-like deubiquitinase inhibition; A8MUK1; purified USP17, Ub-rhodamine cleavage fluorescence, 3 h; inhibition, % at 50 µM; 47,000 tested, 6.5% active; AID 1645855
USP28 block = human USP28 deubiquitinase inhibition | purified USP28, Ub-rhodamine cleavage fluorescence, 30 min | Q96RU2 | inhibition, % at 25 µM | 47,000 tested, 3% active | AID 1645857
USP10 inh = blocks human USP10 ubiquitin-rhodamine cleavage. purified USP10, Ub-rhodamine fluorescence, 60 min. inhibition, % at 20 µM. 47,000 tested, 1.1% active. Q14694
USP30 inh = inhibitors of human USP30 deubiquitinase. Q70CQ3. purified USP30, Ub-rhodamine cleavage fluorescence. inhibition, % at 25 µM. 47,000 tested, 5.3% active. AID 1645860
USP8 inh = blocks human USP8 ubiquitin-rhodamine cleavage; P40818; purified USP8, Ub-rhodamine cleavage fluorescence, 30 min; inhibition, % at 20 µM; 47,000 tested, 4.2% active; AID 1645853
Target sequence (P40818 whole entry, looked up): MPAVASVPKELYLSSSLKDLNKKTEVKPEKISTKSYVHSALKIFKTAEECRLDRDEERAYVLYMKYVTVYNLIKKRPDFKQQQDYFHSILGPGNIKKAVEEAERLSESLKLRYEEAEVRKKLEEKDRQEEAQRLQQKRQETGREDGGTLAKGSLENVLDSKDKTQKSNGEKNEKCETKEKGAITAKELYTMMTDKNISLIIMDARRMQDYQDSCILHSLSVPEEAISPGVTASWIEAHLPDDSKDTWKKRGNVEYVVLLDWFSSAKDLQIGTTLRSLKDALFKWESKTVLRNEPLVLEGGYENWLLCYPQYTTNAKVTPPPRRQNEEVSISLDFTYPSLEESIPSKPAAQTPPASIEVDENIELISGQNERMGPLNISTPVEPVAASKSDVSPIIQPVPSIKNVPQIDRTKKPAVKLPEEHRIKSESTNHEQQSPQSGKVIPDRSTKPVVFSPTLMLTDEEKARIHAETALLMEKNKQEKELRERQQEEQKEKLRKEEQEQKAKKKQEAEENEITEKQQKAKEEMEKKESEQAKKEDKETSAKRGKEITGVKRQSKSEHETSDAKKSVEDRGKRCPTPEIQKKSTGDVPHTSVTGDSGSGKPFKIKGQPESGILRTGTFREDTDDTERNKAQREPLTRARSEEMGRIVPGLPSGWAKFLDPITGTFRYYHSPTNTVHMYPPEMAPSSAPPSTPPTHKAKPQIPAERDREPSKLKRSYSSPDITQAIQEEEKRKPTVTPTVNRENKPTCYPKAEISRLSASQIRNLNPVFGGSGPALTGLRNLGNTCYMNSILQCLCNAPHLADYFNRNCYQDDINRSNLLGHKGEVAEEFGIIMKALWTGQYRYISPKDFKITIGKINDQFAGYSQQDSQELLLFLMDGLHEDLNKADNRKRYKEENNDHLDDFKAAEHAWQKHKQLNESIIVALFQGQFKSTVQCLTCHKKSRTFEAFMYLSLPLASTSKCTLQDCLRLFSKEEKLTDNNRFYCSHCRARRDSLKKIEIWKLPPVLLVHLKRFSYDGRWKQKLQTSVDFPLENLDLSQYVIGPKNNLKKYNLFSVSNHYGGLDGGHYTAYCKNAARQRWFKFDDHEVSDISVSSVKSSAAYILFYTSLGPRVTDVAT
The depositor's hits bear a star; . = not tested or not shown. In the library only some 14% were active in any assay of this set; here they are far more common. No stated cut-off is given here; in the data, active means inhibition above about 30%; inactive means the rest.

SMILES	USP17 inh	USP28 block	USP10 inh	USP30 inh	USP8 inh
CC1Cc2ccccc2N1S(=O)(=O)c1cccc(C(=O)OCC(=O)Nc2ccc3c(c2)OCO3)c1 (configuration not stated)	-3	8	8	-57	37*
O=C(c1cc2c(s1)-c1ccsc1CC2)N1CCCCCC1	38*	23	12	46*	12
CC(C)n1nnc2cc(C(=O)N3CCCC3)ccc21	-23	3	2	11	6
COc1ccc(/C=C/c2nc(-c3ccc4oc(C)nc4c3)no2)cc1	.	13	-2	6	31*
Cc1cccc(NC(=O)CSc2ccc(-c3nc(C)no3)cn2)c1	-14	-22	-2	-81	-9
O=S(=O)(c1ccc(-c2ccco2)cc1)C1CCN(Cc2cccnc2)CC1	21	-7	-3	-39	5
Cc1ccc(NC(=O)C2C3C=CC4(O3)C2C(=O)N(C2CCCCCC2)C4C(=O)NC2CCCCC2)cc1Cl (configuration not stated)	49*	-3	14	2	11
COc1ccc(-c2ccc3cc(C(=O)O)ccc3c2)cc1C12CC3CC(CC(C3)C1)C2	-17	10	80*	11	66*
CC(=O)COc1ccc2c(c1C)OC(C)(C)CC2=O	-4	3	0	18	3
COc1ccc(CN(C(=O)c2cc(-c3ccc(C)cc3)on2)C2CCS(=O)(=O)C2)cc1 (configuration not stated)	25	17	2	50*	6
Cc1onc(C(=O)NCc2ccc3c(c2)OCO3)c1CN1CCOCC1	-6	1	-1	-9	4
CN(C)S(=O)(=O)c1ccc(N(C(=O)c2cnccn2)C(C(=O)NC2CCCCC2)c2ccccc2)cc1 (configuration not stated)	-12	-6	-2	-3	-12
O=C(CN1CCCCC1)Nc1nc(-c2ccc3c(c2)CCN3C(=O)C2CC2)cs1	31*	15	-2	14	12
CCN(CC)S(=O)(=O)c1ccc(/C(=C\Nc2ccc(Cl)cc2)c2ncc(C(F)(F)F)cc2Cl)s1	13	4	3	-11	36*
CC(=O)c1cc2c(cc1NC(=O)CN(C)Cc1ccc3c(c1)OCO3)OCO2	-7	2	3	16	-58
O=C(NCc1cc(F)cc(F)c1)c1c(O)c2cnn(Cc3ccccc3)c2[nH]c1=O	11	1	11	7	17
CSc1ccc(CNC(=O)CC2CCN(S(=O)(=O)c3ccc(C)cc3)CC2)cc1	21	30*	5	50*	22
Cn1nc(-c2nc(-c3ccccc3)no2)c2c1CCN(C(=O)C1CCCC1)C2	64*	-6	-1	-15	6
Cc1nc(-c2ccccc2)n(Cc2ccc(F)cc2)c(=O)c1CCO	.	33*	10	-7	-4
CCc1nc2ccc(C(=O)Nc3nc(-c4ccc5c(c4)CCN5C(=O)c4cccc(F)c4)c(C)s3)cc2nc1CC	13	-3	1	-41	11
Cn1c(=O)sc2cc(NC(=O)c3ccc(Br)cc3)ccc21	59*	-2	1	-49	3
O=C(Nc1ccccc1F)C1CCN(c2cnc(N3CCCCCC3)nc2)CC1	-35	6	-8	-93	-8
Cc1ccc2nc3c(cc2c1)CCN3S(=O)(=O)c1ccc(F)cc1	1	-8	-2	-22	-4
CSc1nc(NCCCO)c2sc3nc(N4CCOCC4)c4c(c3c2n1)CC(C)(C)OC4	10	8	-1	25	13
O=C(CCC(=O)N(CC(=O)NC1CCCCC1)c1ccc(F)c(Cl)c1)Nc1ccccn1	6	2	-1	4	3
SMILES	USP17 inh	USP28 block	USP10 inh	USP30 inh	USP8 inh
O=C(CCCn1c(=O)c2ccccc2n(Cc2cc(=O)n3ccccc3n2)c1=O)NCc1ccco1	-2	-1	-3	-4	-19
O=C(COc1ccc2ccccc2c1)Nc1cccc2ccccc12	65*	19	13	46*	36*
Cc1cc(C)c2cc(C(=O)NC3CCN(Cc4ccccc4)CC3)[nH]c2c1	23	14	2	67*	24
Cc1[nH]c2ccccc2c1C1CCN(S(=O)(=O)c2cccc([N+](=O)[O-])c2)CC1	5	24	7	-11	-36
CCc1nnc2cc(N3CCN(C(=O)c4ccc(OC)cc4)CC3)cnn12	-1	6	-1	13	11
COc1cccc(CC(=O)Nc2cnc(-c3ccc(Cl)cc3)nc2)c1	37*	9	6	2	79*
COc1cnc(CSc2ccccc2)cc1OCC(=O)Nc1ccc(F)cc1F	34*	11	12	36*	-3
Cc1nn(-c2ccc(F)cc2)c(Cl)c1C(=O)NC1CCCc2ccccc21 (configuration not stated)	6	0	-1	-22	-7
Cc1c(C)c2ccc(OCC(=O)N3CCC(Cc4ccccc4)CC3)cc2oc1=O	18	42*	11	48*	20
O=C(Nc1ccccc1C(F)(F)F)c1cccc(S(=O)(=O)Nc2cc(C(F)(F)F)ccc2Cl)c1	27	13	43*	17	0
COc1ccc(Sc2nc3ccccc3n3cnnc23)cc1	13	2	7	15	79*
O=C(Nc1ccc2c(c1)OCO2)c1ccc(CN2CCc3ccccc3C2)cc1	29	31*	0	1	25
COc1ccc(CNC(=O)C(C)n2nc(-c3ccco3)c(-c3cc(C)no3)cc2=O)cc1 (configuration not stated)	64*	23	13	28	28
Cc1ccc(-c2cn(CC(=O)N3CCN(c4ccccn4)CC3)c(=O)o2)cc1	77*	20	16	36*	30
N#Cc1ccccc1COC(=O)c1c2c(nc3ccccc13)CCCCC2	-30	-7	2	-8	0
Cc1cccc(CSc2nc(-c3ccco3)nc3c2c(=O)n(C)c(=O)n3C)c1	0	-7	2	10	-3
O=C(N1CCCC1)N1CCO[C@@H]2CC(COc3ccccn3)C[C@H]21 (some centres not stated)	-17	-2	2	3	-107
Cc1cc(NC(=O)COc2ccc(F)c(Cl)c2)no1	13	40*	-2	12	9
CCOc1cccc(CN2Cc3cc(Cl)cc(OC)c3OCC2=O)c1	15	9	1	6	2
Fc1ccc(Nc2nc(Nc3cccc(F)c3)nc3nccnc23)cc1	7	-173	-4	61*	12
